From PubChem BioAssay (EPA / NIEHS)
Some compounds were tested as several samples or in several runs, with calls that do not always agree. Activity calls are given as the source filed them. Rule for the calls: active = hit-call score of the fitted dose curve at least 0.9, where 1 is the maximum; inactive = score below 0.9.

What was measured:
[1] = APR_HepG2_P-H2AX_72hr: Apredica 72-hour HepG2 Assay for H2AX Phosphorylation (AID 2282916); conditions: imaging, actives raise or lower the signal;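 note: phospho-histone H2A.x immunostain intensity per cell marking DNA damage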
Method in brief: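 Phospho-H2A.x imaging endpoint in HepG2 after 72 hr compound exposure (0.39–200 uM, duplicate wells). Activity derived by bidirectional curve fitting with DMSO as baseline.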

[2] = APR_HepG2_MitoMembPot_72hr: Apredica 72-hour HepG2 Assay for Mitochondrial Membrane Potential (AID 2282917); conditions: imaging, actives raise or lower the signal
Method in brief: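 HepG2 cells dosed 72 hr with compound at 0.39–200 uM in duplicate, 0.5% v/v DMSO final. Mitochondria stained with 250 nM MitoTracker Red CMXRos for 30 min before formaldehyde fixation, imaged by high-content fluorescence; bidirectional fit versus DMSO.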

[3] = APR_HepG2_MitoticArrest_72hr: Apredica 72-hour HepG2 Assay for Mitotic Arrest (AID 2282918); conditions: high-content imaging, actives raise or lower the signal
Method in brief: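 HepG2 cells were exposed for 72 hr to compound at 0.39–200 uM (10 concentrations, duplicate) in 0.5% v/v DMSO, fixed in 3.7% formaldehyde, immunostained for phospho-histone H3 with Hoechst 33342 and imaged by high-content fluorescence; bidirectional fits versus DMSO.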

[4] = APR_HepG2_MicrotubuleCSK_72hr: Apredica 72-hour HepG2 Assay for Microtubule CSK Stabilty (AID 2282919); conditions: HepG2 microtubule cytoskeleton, high-content imaging, actives raise or lower the signal
Method in brief: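 HepG2, 72 hr cmpd exposure, 0.39–200 uM (10 pts, duplicate), 0.5% DMSO. 3.7% formaldehyde fix, 0.5% Triton perm, anti-alpha-tubulin/Cy5 plus Hoechst. HCS fluorescence intensity; bidirectional fit vs DMSO baseline; taxol as positive control.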

[5] = APR_HepG2_P-H2AX_24hr: Apredica 24-hour HepG2 Assay for H2AX Phosphorylation (AID 2282920); conditions: high-content imaging, actives raise or lower the signal
Method in brief: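 HepG2 human liver cells were exposed for 24 hr to compounds at 0.39–200 uM in duplicate, with 0.5% v/v DMSO final. Fixed cells were immunostained for phospho-histone H2A.x plus Hoechst 33342, imaged by HCS fluorescence, and fitted bidirectionally against DMSO.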

[6] = APR_HepG2_StressKinase_72hr: Apredica 72-hour HepG2 Assay for Stress Kinase (AID 2282921); conditions: HepG2 stress kinase (phospho-c-Jun) imaging, actives raise or lower the signal
Method in brief: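 Stress kinase signal reflects nuclear phospho-c-Jun staining in fixed, permeabilized cells exposed 72 h to compound at 0.39–200 uM; DMSO-normalized, fitted for increases or decreases.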

[7] = APR_HepG2_StressKinase_24hr: Apredica 24-hour HepG2 Assay for Stress Kinase (AID 2282922); conditions: HepG2 stress kinase (phospho-c-Jun) imaging, actives raise or lower the signal
Method in brief: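 Read-out: phospho-c-Jun immunofluorescence (Cy3 secondary) quantified by high-content imaging at 20x, nuclei defined by Hoechst 33342. Human HepG2 liver cells dosed 24 hr, 0.39–200 uM, DMSO 0.5% v/v; gain or loss of signal fitted relative to DMSO.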

[8] = APR_HepG2_MitoMass_72hr: Apredica 72-hour HepG2 Assay for Mitochondrial Mass (AID 2282924); conditions: high-content imaging, actives raise or lower the signal;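 note: MitoTracker Red CMXRos stain intensity per cell imaged as mitochondrial mass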
Method in brief: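 Read-out: MitoTracker Red fluorescence intensity from automated imaging (20x, six fields per well) in human HepG2 liver cells. Dosing ran 72 hr, 0.39–200 uM, 0.5% DMSO; bidirectional curve fitting versus DMSO baseline.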

[9] = APR_HepG2_NuclearSize_72hr: Apredica 72-hour HepG2 Assay for Nuclear Size (AID 2282925); conditions: high-content imaging, actives raise or lower the signal
Method in brief: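 Read-out: nuclear diameter from Hoechst 33342 images (ArrayScan, 20x, six fields/well), via cell-cycle image analysis. HepG2 were dosed 0.39–200 uM for 72 hr in 0.5% DMSO. Bidirectional fit relative to DMSO.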

[10] = ATG_CRE_CIS: Attagene CIS-FACTORIAL HepG2 Assay for human cAMP Responsive Element (CRE) binding protein 3 (AID 2282926); conditions: HepG2 CRE cis-reporter, Attagene multiplexed mRNA; actives raise or lower the signal
Method in brief: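 Capillary electrophoresis of 6-FAM-labelled, HpaI-digested PCR products quantified reporter transcripts. These came from HepG2 transiently transfected with cis-element reporters and exposed to test chemicals for 24 hours, with DMSO defining baseline activity.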

[11] = target: CCAAT/enhancer-binding protein beta (Homo sapiens) (UniProt P17676); test: ATG_C_EBP_CIS: Attagene CIS-FACTORIAL HepG2 Assay for human CCAAT/Enhancer Binding Protein (C/EBP) beta (AID 2282927); conditions: HepG2 Attagene cis-factorial transcription factor reporter; actives raise or lower the signal
Method in brief: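 HepG2 transiently transfected with multiplexed reporter units under cis-regulatory promoters reporting endogenous C/EBPb activity. After 24 h exposure, reporter mRNA assayed by RT-PCR, fluorescent labelling, HpaI digestion and capillary electrophoresis; bidirectional fitting versus DMSO.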

[12] = ATG_CMV_CIS: Attagene CIS-FACTORIAL HepG2 Assay for human CMV (Internal Marker) (AID 2282928); conditions: HepG2 CMV promoter reporter, transcription factor profiling; actives raise or lower the signal;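 note: endpoint acts as a background internal control marker rather than a target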
Method in brief: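 Fluorescence intensity of RT-PCR-derived reporter fragments, resolved by capillary electrophoresis, gives the signal. HepG2 liver cells bearing transfected cis-element reporters were treated 24 h; activity in either direction was fit relative to DMSO-treated controls.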

[13] = ATG_DR4_LXR_CIS: Attagene CIS-FACTORIAL HepG2 Assay for human Liver X Receptor (LXR), DR4 submotif (AID 2282929); conditions: HepG2 Attagene DR4 cis-reporter, mRNA transcription; actives raise or lower the signal
Method in brief: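 HepG2 cells transiently transfected with cis-promoter-driven multiplexed reporter units (DR4 element) were dosed for 24 h. Reporter mRNA was quantified by RT-PCR, fluorescent primer extension, HpaI digestion and capillary electrophoresis; bidirectional fitting versus DMSO baseline.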

[14] = target: Aryl hydrocarbon receptor (Homo sapiens) (UniProt P35869); test: ATG_Ahr_CIS: Attagene CIS-FACTORIAL HepG2 Assay for human Aryl Hydrocarbon Receptor (Ahr) (AID 2282930); conditions: HepG2 AhR cis-factorial reporter transcription; actives raise or lower the signal
Method in brief: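 HepG2 cells transiently transfected with cis-element-driven multiplexed reporter units; endogenous AhR activity read as reporter mRNA 24 h after dosing, via RT-PCR, 6-FAM labelling, HpaI digestion and capillary electrophoresis. Bidirectional fit relative to DMSO.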

[15] = ATG_AP_1_CIS: Attagene CIS-FACTORIAL HepG2 Assay for human Activator Protein 1 (AP-1) (AID 2282931); conditions: HepG2 Attagene cis-factorial AP-1 reporter mRNA; actives raise or lower the signal
Method in brief: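 HepG2 cells transiently transfected with cis-element-driven multiplex reporter units; 24 h compound exposure. Reporter mRNA quantified by RT-PCR, FAM-labelled fragments resolved by capillary electrophoresis; bidirectional fit versus DMSO baseline.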

[16] = ATG_AP_2_CIS: Attagene CIS-FACTORIAL HepG2 Assay for human Activator Protein 2 (AP-2) (AID 2282932); conditions: HepG2 AP-2 cis-reporter, Attagene transcription factor profiling; actives raise or lower the signal
Method in brief: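 Read-out: fluorescent reporter mRNA via RT-PCR and capillary electrophoresis, 24 h post-dose in transiently transfected HepG2. Endogenous factors drive cis-promoter reporters; gain or loss of signal fitted bidirectionally against DMSO.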

[17] = ATG_BRE_CIS: Attagene CIS-FACTORIAL HepG2 Assay for human Bone Morphogenetic Protein (BMP) Response Element (BRE) (AID 2282933); conditions: HepG2 BMP response element reporter, Attagene transcription factor profiling; actives raise or lower the signal
Method in brief: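 Multiplexed cis-reporter assay, HepG2, 24 h exposure. mRNA from reporter units quantified via RT-PCR/CE; DMSO baseline; bidirectional curve fit.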

[18] = target: Retinoic acid receptor alpha (Homo sapiens) (UniProt P10276); test: ATG_DR5_RAR_CIS: Attagene CIS-FACTORIAL HepG2 Assay for human Retinoic Acid Receptor Alpha (RARE), DR5 submotif (AID 2282934); conditions: HepG2 Attagene cis-factorial RARE DR5 reporter, mRNA; actives raise or lower the signal;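 for AC50: reporter responds to endogenous RAR alpha beta and gamma in HepG2 not RARA alone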
Method in brief: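 HepG2 cells transiently transfected with multiplexed reporter units; DR5 cis-element drives reporter through endogenous transcription factors. After 24 h dosing, reporter mRNA quantified by RT-PCR, fluorescent labeling, HpaI digestion and capillary electrophoresis; bidirectional fitting versus DMSO.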

[19] = target: Transcription factor E2F1 (Homo sapiens) (UniProt Q01094); test: ATG_E2F_CIS: Attagene CIS-FACTORIAL HepG2 Assay for human E2F Transcription Factor 1 (AID 2282935); conditions: HepG2 Attagene cis-reporter, E2F reporter RNA transcripts; actives raise or lower the signal
Method in brief: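 Transient MRTU transfection of HepG2; 24 h compound exposure; RNA → oligo(dT) RT → PCR → FAM label → HpaI cut → CE fluorescence. Gain/loss of signal fit against DMSO.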

[20] = APR_HepG2_p53Act_72hr: Apredica 72-hour HepG2 Assay for p53 Activation (AID 2282923); conditions: high-content imaging, actives raise or lower the signal;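 note: average cellular p53 protein immunofluorescence intensity in HepG2 cells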
Method in brief: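 Fixed-cell p53 staining (sheep primary, Cy5 secondary) measured by fluorescence imaging following 72 hr treatment at 0.39–200 uM in 0.5% DMSO; DMSO served as negative control and baseline.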

Measured: AC50

CCAAT/enhancer-binding protein beta (Homo sapiens), sequence (P17676 whole entry, looked up): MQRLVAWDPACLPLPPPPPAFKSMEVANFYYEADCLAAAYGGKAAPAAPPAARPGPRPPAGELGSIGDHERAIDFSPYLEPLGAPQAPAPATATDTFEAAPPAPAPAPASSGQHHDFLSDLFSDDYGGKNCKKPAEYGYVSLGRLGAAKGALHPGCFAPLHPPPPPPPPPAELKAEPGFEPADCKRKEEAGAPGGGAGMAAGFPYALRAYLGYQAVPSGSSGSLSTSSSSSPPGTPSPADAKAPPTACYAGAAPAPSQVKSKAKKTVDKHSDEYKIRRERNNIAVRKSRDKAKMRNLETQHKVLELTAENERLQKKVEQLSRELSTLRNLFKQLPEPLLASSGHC
Retinoic acid receptor alpha (Homo sapiens), sequence (P10276 whole entry, looked up): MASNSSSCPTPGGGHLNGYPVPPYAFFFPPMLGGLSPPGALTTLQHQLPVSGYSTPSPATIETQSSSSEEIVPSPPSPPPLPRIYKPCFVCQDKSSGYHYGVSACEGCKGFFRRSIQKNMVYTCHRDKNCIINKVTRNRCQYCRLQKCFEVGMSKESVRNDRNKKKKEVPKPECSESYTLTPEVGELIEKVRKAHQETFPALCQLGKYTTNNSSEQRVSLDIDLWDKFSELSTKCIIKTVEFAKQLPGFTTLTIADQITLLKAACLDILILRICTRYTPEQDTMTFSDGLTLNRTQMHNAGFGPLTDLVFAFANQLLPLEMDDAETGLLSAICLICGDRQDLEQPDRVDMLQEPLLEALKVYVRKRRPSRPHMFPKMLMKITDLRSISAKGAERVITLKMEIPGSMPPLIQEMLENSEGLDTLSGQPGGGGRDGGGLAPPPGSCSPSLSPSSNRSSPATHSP
Aryl hydrocarbon receptor (Homo sapiens), sequence (P35869 whole entry, looked up): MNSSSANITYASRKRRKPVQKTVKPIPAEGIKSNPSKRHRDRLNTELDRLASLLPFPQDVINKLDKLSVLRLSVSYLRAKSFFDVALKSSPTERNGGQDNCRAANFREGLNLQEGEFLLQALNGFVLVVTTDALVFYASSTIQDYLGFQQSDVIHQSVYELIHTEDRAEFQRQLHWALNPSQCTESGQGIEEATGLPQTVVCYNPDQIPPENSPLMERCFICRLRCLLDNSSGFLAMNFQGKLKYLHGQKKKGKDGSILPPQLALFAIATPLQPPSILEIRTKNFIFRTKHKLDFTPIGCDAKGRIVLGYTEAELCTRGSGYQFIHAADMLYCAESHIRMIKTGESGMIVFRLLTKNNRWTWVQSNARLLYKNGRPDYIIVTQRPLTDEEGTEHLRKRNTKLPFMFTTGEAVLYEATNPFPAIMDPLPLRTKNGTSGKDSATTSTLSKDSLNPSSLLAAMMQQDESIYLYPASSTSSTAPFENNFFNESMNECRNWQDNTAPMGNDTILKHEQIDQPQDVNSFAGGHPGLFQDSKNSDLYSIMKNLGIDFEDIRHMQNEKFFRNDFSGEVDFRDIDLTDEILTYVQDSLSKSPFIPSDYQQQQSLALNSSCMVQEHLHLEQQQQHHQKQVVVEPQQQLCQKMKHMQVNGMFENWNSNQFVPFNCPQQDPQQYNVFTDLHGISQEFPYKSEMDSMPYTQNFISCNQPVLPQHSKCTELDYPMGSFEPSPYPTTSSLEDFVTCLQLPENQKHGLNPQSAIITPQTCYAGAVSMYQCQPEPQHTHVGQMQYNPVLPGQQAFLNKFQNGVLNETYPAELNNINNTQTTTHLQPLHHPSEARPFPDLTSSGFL
Transcription factor E2F1 (Homo sapiens), sequence (Q01094 whole entry, looked up): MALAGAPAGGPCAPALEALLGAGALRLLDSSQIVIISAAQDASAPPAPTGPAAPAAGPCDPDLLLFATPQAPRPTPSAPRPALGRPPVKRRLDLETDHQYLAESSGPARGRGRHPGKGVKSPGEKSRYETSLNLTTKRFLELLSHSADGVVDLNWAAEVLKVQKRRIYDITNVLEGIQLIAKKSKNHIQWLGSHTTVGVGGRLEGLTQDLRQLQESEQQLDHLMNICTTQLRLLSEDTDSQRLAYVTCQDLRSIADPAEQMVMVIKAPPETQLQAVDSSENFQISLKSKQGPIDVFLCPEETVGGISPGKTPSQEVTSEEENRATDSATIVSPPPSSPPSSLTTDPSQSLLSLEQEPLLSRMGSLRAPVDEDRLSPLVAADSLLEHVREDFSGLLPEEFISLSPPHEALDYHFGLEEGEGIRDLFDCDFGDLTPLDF

CC1(C)NC(=O)N(c2ccc([N+](=O)[O-])c(C(F)(F)F)c2)C1=O
inactive: [1] | [2] | [3] | [4] | [5] | [6] | [7] | [8] | [9] | [10] | [11] | [12] | [13] | [14] | [15] | [16] | [17] | [18] | [19]
active: [10] 0.00911 µM | [15] 39.2 µM | [18] 0.083 µM

O=C1O[C@H]([C@@H](O)CO)C(O)=C1O
active: [1] 11.2 µM | [3] 7.73 µM | [9] 11.1 µM | [14] 62 µM
inactive: [4] | [5] | [6] | [7] | [8] | [10] | [11] | [12] | [14] | [15] | [16] | [17] | [19]

Cc1oc2c(NC(=O)c3c(Cl)cccc3Cl)cccc2c1C(C)(C)O
active: [12] 6.16 µM | [14] 4.28 µM | [15] 38 µM | [17] 152 µM | [18] 3.06 µM
not listed: [2] | [13]
inactive: all other assays above
